The text below walks through data of PubChem BioAssay (EPA / NIEHS).

Active and inactive are the calls of the source. Rule for the calls: active = hit-call score of the fitted dose curve at least 0.9, where 1 is the maximum; inactive = score below 0.9.

Read-out in the assay: flavin-containing dimethylaniline monooxygenases 3 (FMO3), FMO3 (gene 2328)
Nature of the assay: LTEA_HepaRG_FMO3: Life Technologies and Expression Analysis (LTEA) Assay for flavin-containing dimethylaniline monooxygenases 3 (FMO3) using HepaRG (AID 2283453).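 For AC50: differentiated human HepaRG liver cells in serum-free induction medium; FMO3 transcript by TaqMan qRT-PCR normalized to ACTB GAPDH and POLR2A.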 The conditions noted are these: mRNA level, 48 h; actives raise or lower the signal. In outline:
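HepaRG, 48 h exposure, 8-pt half-log series from 100 uM, 0.5% DMSO vehicle, duplicates; FMO3 transcript by Fluidigm TaqMan qRT-PCR, housekeeping-normalized; gain/loss fit vs DMSO.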
Regarding `COc1cccc(C(=O)NN(C(=O)c2cc(C)cc(C)c2)C(C)(C)C)c1C`, the compound was classed as inactive.
Still for that read-out and setting: for `O=C(O)c1cc(Oc2ccc(C(F)(F)F)cc2Cl)ccc1[N+](=O)[O-]` the value was “inactive”; for `Cc1cc(C2CC2)nc(Nc2ccccc2)n1`, “inactive”; for `CNC(=O)Oc1cccc2c1OC(C)(C)O2`, “inactive”.
Turning to `CC(C1CC1)C(O)(Cn1cncn1)c1ccc(Cl)cc1` (stereo not given), the AC50 is 77.7 µM (active).
On to `CSc1nnc(C(C)(C)C)c(=O)n1N`, for which the compound was called inactive.
`CCCOCC(=Nc1ccc(Cl)cc1C(F)(F)F)n1ccnc1`: the AC50 was 73 µM (active).
As for `COP(=O)(NC(C)=O)SC` (stereo not given), the outcome was inactive.
The same measure, in the same setting: with `CCOC(=O)COc1cc(-c2nn(C)c(OC(F)F)c2Cl)c(F)cc1Cl` the entry was “inactive”; with `CN(C)C(=O)Nc1cccc(C(F)(F)F)c1`, “inactive”.
On to `Nc1nc(N)nc(NC2CC2)n1`, for which the compound was classed as inactive.
Still for that read-out and setting: with `CN(C)NC(=O)CCC(=O)O` the entry was “inactive”.
Still for that read-out and setting: with `CNC(=O)ON=C(SC)C(=O)N(C)C` the entry was “inactive”.
As for `CCc1cccc(C)c1N(C(=O)CCl)C(C)COC` (stereo not given), the result was inactive.
As to `CCOP(=S)(OCC)Oc1ccc2c(C)c(Cl)c(=O)oc2c1`, the AC50 is 81.1 µM (active).
In the case of `CNc1cnn(-c2cccc(C(F)(F)F)c2)c(=O)c1Cl`, the concentration at half-maximal activity (AC50) was 38.8 µM (active).
Take `CC(C)[C@H](C(=O)O[C@H](C#N)c1cccc(Oc2ccccc2)c1)c1ccc(Cl)cc1`: the outcome was inactive.
On the same count and under the same terms, with `COc1ccc(C(=CC(=O)N2CCOCC2)c2ccc(Cl)cc2)cc1OC` the entry was “inactive”; with `CCOP(=O)(NC(C)C)Oc1ccc(SC)c(C)c1` (stereo not given), “inactive”.
As to `CSc1nc(NC(C)C)nc(NC(C)C)n1`, the AC50 was 35.9 µM (active).
With `CC1(C(=O)Nc2ccc(O)c(Cl)c2Cl)CCCCC1`, the result was inactive.
For the compound `CCNc1nc(Cl)nc(NC(C)(C)C#N)n1`, the result was inactive.
Still for that read-out and setting: for `CNC(=O)ON=C(C)SC` the value was “inactive”.
On to `Nc1c(Cl)cc([N+](=O)[O-])cc1Cl`, for which the half-maximal activity concentration (AC50) is 50 µM (active).
For the compound `CC(COc1ccc(Oc2ccccc2)cc1)Oc1ccccn1` (stereo not given), the result was inactive.
For the compound `C#CC(C)(C)NC(=O)c1cc(Cl)cc(Cl)c1`, the compound was called inactive.
`CCCSP(=O)(OCC)Oc1ccc(Br)cc1Cl` (stereo not given): the compound was classed as inactive.
Regarding `FC(F)C(F)(F)OCC(Cn1cncn1)c1ccc(Cl)cc1Cl` (stereo not given), the concentration at half-maximal activity (AC50) is 35.6 µM (active).
Same read-out and setting: with `C[Si](Cn1cncn1)(c1ccc(F)cc1)c1ccc(F)cc1` the figure was 37.5 µM (active).
As to `CCOP(=S)(OCC)Oc1cc(C)nc(C(C)C)n1`, the outcome was inactive.
Still for that read-out and setting: with `CCCCN(CC)c1c([N+](=O)[O-])cc(C(F)(F)F)cc1[N+](=O)[O-]` the entry was “inactive”.
Same read-out and setting: with `C#CCC1=C(C)C(OC(=O)C2C(C=C(C)C)C2(C)C)CC1=O` (stereo not given) the entry was “inactive”; with `CCOP(=S)(OCC)Oc1ccc([N+](=O)[O-])cc1`, “inactive”; with `CCCSP(=O)(OCC)SCCC`, “inactive”.
On the same count and under the same terms, for `Cc1ccn2nc(S(=O)(=O)Nc3c(F)cccc3F)nc2n1` the value was “inactive”.

The AC50 is the midpoint of the concentration-response curve, whichever way the signal moves.
